In PMC7826789 (International Journal of Molecular Sciences, 2021):

Tests used:
Details in all cases: Compound Concentration (nM):1000
CSNK2A2 = tested on: CSNK2A2
CTK = tested on: T1, CTK
T1 construct: gene MATK

DAPK1 = tested on: DAPK1
DAPK2 = tested on: DAPK2
DAPK3 = tested on: DAPK3
DCAMKL1 = tested on: T2, DCAMKL1
T2 construct: gene DCLK1

DCAMKL2 = tested on: T3, DCAMKL2
T3 construct: gene DCLK2

DCAMKL3 = tested on: T4, DCAMKL3
T4 construct: gene DCLK3

DDR1 = tested on: DDR1
DDR2 = tested on: DDR2
DLK = tested on: T5, DLK
T5 construct: gene MAP3K12

DMPK2 = tested on: T6, DMPK2
T6 construct: gene CDC42BPG

DMPK = tested on: DMPK
DRAK1 = tested on: T7, DRAK1
T7 construct: gene STK17A

DRAK2 = tested on: T8, DRAK2
T8 construct: gene STK17B

DYRK1A = tested on: DYRK1A
DYRK1B = tested on: DYRK1B
DYRK2 = tested on: DYRK2
EGFR(E746-A750del) = tested on: EGFR(E746-A750del)
EGFR(G719C) = tested on: EGFR(G719C)
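Further: KINOMEscan scanMAX binding as percent activity remaining versus control; lower means stronger binding.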

SMILES	Percent Control (CSNK2A2) [%]	Percent Control (CTK) [%]	Percent Control (DAPK1) [%]	Percent Control (DAPK2) [%]	Percent Control (DAPK3) [%]	Percent Control (DCAMKL1) [%]	Percent Control (DCAMKL2) [%]	Percent Control (DCAMKL3) [%]	Percent Control (DDR1) [%]	Percent Control (DDR2) [%]	Percent Control (DLK) [%]	Percent Control (DMPK2) [%]	Percent Control (DMPK) [%]	Percent Control (DRAK1) [%]	Percent Control (DRAK2) [%]	Percent Control (DYRK1A) [%]	Percent Control (DYRK1B) [%]	Percent Control (DYRK2) [%]	Percent Control (EGFR(E746-A750del)) [%]	Percent Control (EGFR(G719C)) [%]
C/C(Nc1ccc(S(N)(=O)=O)cc1)=C1/C(=O)Nc2ccccc21 [GW335962X]	21	84	94	93	96	80	80	100	95	100	73	97	99	100	97	77	93	46	100	91
COC(=O)Nc1nc2ccc(Oc3ccc(NC(=O)Nc4cc(C(F)(F)F)ccc4F)cc3)cc2s1.Cl [GW693917A]	68	91	95	100	100	95	86	100	0	5.8	64	73	100	100	99	82	100	62	88	98
CCn1c(-c2nonc2N)nc2c(C#CC(C)(C)O)nc(OCCNC)cc21.Cl [GSK949675]	97	100	100	100	100	100	100	66	100	100	86	100	100	100	100	70	100	87	97	100
Cl.O=C(Nc1ccc(Oc2ccc3[nH]c(NC(=O)c4ccccc4)nc3c2)cc1)Nc1cc(C(F)(F)F)ccc1F [GW709042A]	72	100	100	100	100	92	96	100	0	16	77	86	100	100	100	100	100	97	94	71
CCS(=O)(=O)c1ccc(OC)c(Nc2ncc(-c3cccc(F)c3)o2)c1 [GW621970X]	1.4	100	100	100	100	100	98	100	55	100	71	100	100	100	100	61	67	41	73	100
COc1ccc2[nH]c3c4[nH]c5ccc(OC)cc5c4c4c(c3c2c1)C(=O)NC4=O [GW296115X]	56	93	22	4.9	4.8	90	90	19	77	72	77	84	56	0.4	2.2	48	79	50	20	64
CN(C)c1cc2c(Nc3ccc4c(cnn4Cc4ccccc4)c3)ncnc2cn1 [GW282974X]	65	100	100	91	100	85	100	100	66	100	82	48	95	69	100	93	100	73	–	–
CN1CCN(C(=O)c2ccc(NC(=O)Nc3ccc(N(C)c4ccnc(Nc5ccc(CS(C)(=O)=O)cc5)n4)cc3)cc2)CC1.Cl [GW830263A]	63	100	95	100	100	97	79	100	0	0	30	64	100	100	100	62	91	75	87	95
Cl.O=C(O[C@H]1CN[C@H](C#Cc2cc3ncnc(Nc4ccc5c(cnn5Cc5ccccc5)c4)c3s2)C1)N1CCOCC1 [GSK200398A]	70	89	95	100	100	82	100	100	92	100	71	100	100	89	99	76	100	84	38	0.1
COc1ccccc1-c1cc(/C=C2\C(=O)Nc3ncc(Br)cc32)cc(Br)c1O [GW442130X]	72	99	100	88	88	100	100	89	92	100	100	100	100	85	100	59	68	95	100	100
COc1ccc2c(-c3ccnc(Nc4cccc(OC(F)(F)F)c4)n3)cnn2n1 [GW810372X]	59	100	100	98	100	100	100	100	100	100	92	100	100	81	100	35	13	45	99	97
COc1cc(/C=N/Nc2ncnc3[nH]ncc23)ccc1O [GW578748X]	7.7	97	78	75	48	68	100	68	100	100	71	100	100	7	9.9	12	69	2.5	90	52
CC1=C(C(=O)Nc2ccc3[nH]ncc3c2)C(c2ccc(Cl)c(Cl)c2)CC(=O)N1 (centres unmarked) [GSK299115A]	79	62	81	83	81	83	55	45	88	81	77	82	100	100	84	70	59	68	98	66
COc1cc(N2CCN(C(C)C)CC2)ccc1Nc1nc(Nc2ccc(F)cc2C(=O)NC[C@@H](O)CO)c2cc[nH]c2n1 [GSK1392956A]	88	95	13	6.8	4.3	78	100	100	98	100	77	75	100	87	93	53	75	24	74	94
Nc1ncnc2occ(-c3ccc(NC(=O)Nc4cc(C(F)(F)F)ccc4F)cc3)c12 [GW770249X]	93	70	100	100	98	78	76	100	0	1.3	90	96	100	100	96	100	100	86	91	89
Cl.O=S1CCN(Cc2ccc(-c3ccc4ncnc(Nc5ccc(OCc6ccccc6)c(F)c5)c4c3)o2)CC1 [GW576924A]	100	100	100	100	100	89	100	100	100	100	90	100	100	100	100	100	100	91	14	0
CCS(=O)(=O)c1ccc(OC)c(Nc2ncc(-c3cccc(OC)c3)o2)c1 [GW580509X]	4.4	100	100	90	100	81	100	100	59	100	88	100	100	100	100	39	41	23	81	100
COc1cc2ncn(-c3cc(O[C@H](C)c4ccccc4Cl)c(C(N)=O)s3)c2cc1OC [GSK237701A]	34	78	55	81	79	77	100	100	100	74	59	91	100	100	89	92	100	68	85	64
CCc1ccc(Oc2nccc(-c3c(-c4ccc(F)cc4)ncn3C3CCNCC3)n2)cc1 [SB-242719]	69	89	92	74	69	77	81	100	73	94	100	2.1	100	77	55	95	98	76	46	69
CC1=C(C(=O)Nc2ccc3[nH]ncc3c2)C(c2ccc3ccccc3c2)CC(=O)N1 (centres unmarked) [GSK270822A]	80	54	95	100	100	90	74	94	79	90	68	94	100	95	84	92	83	66	100	53
